Measured values published in ChEMBL document CHEMBL1961873, “Compounds: GSK PKIS; Assays: Nanosyn kinase panel” (2012).

Assays:
[1] = molecular target: T1, Tyrosine-protein kinase ITK/TSK (Homo sapiens) (UniProt Q08881); details: at 1 µM;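 note: values are mean percent inhibition of ITK from the GSK PKIS screen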
T1 sequence (whole entry): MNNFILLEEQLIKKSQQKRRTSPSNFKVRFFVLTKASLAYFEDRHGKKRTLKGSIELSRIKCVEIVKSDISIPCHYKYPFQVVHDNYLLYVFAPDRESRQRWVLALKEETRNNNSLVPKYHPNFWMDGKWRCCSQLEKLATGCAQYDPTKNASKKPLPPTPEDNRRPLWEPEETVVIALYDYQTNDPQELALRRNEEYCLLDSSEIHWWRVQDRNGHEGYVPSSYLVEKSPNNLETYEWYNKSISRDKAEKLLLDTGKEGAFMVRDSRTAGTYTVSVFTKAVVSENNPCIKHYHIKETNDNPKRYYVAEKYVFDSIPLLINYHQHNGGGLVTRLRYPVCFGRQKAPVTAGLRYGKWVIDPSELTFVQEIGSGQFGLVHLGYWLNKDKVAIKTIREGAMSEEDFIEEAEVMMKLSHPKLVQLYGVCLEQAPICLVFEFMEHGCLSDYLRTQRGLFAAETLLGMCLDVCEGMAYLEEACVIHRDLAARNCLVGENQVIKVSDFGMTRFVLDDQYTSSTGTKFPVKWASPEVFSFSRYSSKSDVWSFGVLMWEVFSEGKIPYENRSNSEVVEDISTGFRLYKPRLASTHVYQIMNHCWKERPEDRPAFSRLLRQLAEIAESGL

[2] = molecular target: Tyrosine-protein kinase JAK1 (Homo sapiens) (UniProt P23458); details: at 0.1 µM
Sequence of Tyrosine-protein kinase JAK1 (Homo sapiens) (P23458 whole entry): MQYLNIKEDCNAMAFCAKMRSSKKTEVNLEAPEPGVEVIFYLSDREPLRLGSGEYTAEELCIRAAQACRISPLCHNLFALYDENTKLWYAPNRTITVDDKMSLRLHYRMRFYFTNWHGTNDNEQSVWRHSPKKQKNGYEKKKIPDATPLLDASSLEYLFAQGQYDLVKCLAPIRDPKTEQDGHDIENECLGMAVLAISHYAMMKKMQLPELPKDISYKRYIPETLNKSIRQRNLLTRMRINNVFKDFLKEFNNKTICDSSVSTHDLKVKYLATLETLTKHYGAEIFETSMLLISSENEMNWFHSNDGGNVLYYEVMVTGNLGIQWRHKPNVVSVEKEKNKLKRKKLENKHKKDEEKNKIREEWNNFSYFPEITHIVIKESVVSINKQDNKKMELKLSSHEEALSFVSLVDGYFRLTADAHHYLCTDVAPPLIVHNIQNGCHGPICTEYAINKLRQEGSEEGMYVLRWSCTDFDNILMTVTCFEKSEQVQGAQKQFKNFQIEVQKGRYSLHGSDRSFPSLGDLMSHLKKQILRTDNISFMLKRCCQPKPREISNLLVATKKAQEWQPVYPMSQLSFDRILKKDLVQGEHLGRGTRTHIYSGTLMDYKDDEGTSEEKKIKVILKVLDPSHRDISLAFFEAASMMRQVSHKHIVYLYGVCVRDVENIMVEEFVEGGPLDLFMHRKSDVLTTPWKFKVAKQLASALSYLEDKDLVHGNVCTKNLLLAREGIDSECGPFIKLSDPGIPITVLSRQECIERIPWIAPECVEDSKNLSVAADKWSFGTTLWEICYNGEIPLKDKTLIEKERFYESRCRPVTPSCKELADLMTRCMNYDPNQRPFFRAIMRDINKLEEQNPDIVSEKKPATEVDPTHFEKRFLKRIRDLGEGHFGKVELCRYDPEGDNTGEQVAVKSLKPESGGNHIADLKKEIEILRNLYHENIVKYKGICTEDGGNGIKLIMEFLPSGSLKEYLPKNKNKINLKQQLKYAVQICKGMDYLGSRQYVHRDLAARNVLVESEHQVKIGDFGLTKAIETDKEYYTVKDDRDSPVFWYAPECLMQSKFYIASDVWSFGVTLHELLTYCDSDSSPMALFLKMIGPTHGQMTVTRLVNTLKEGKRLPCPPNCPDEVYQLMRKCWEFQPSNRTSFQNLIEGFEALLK

[3] = molecular target: Tyrosine-protein kinase JAK1 (Homo sapiens) (UniProt P23458); details: at 1 µM
[4] = molecular target: Tyrosine-protein kinase JAK2 (Homo sapiens) (UniProt O60674); details: at 0.1 µM
Sequence of Tyrosine-protein kinase JAK2 (Homo sapiens) (O60674 whole entry): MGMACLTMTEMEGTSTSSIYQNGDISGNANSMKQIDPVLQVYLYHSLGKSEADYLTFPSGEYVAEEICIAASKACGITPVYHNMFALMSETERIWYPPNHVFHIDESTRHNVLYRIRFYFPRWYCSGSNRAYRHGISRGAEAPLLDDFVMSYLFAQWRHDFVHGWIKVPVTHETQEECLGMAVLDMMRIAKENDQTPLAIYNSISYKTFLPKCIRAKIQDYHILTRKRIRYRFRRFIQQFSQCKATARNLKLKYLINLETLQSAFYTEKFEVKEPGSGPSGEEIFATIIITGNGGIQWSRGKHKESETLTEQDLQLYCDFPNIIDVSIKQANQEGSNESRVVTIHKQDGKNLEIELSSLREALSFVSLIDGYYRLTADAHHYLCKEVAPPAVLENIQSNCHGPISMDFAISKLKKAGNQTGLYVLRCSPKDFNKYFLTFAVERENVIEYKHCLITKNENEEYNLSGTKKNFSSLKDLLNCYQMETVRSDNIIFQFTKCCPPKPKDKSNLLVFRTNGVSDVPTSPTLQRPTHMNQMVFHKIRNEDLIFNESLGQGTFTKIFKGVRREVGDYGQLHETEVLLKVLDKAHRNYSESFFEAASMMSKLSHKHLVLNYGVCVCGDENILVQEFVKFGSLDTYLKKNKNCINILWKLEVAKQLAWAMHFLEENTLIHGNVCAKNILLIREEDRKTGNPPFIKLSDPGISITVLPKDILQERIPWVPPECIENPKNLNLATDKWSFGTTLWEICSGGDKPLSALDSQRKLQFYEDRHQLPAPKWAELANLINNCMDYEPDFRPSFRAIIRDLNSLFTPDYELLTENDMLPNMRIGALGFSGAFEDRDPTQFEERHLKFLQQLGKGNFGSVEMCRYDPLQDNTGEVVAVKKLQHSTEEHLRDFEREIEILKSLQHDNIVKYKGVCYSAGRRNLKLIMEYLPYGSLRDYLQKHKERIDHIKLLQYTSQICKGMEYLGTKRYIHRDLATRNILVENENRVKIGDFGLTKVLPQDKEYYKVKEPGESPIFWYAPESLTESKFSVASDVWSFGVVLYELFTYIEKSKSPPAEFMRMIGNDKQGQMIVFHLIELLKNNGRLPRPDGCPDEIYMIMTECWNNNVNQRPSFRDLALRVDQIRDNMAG

[5] = molecular target: Tyrosine-protein kinase JAK2 (Homo sapiens) (UniProt O60674); details: at 1 µM
[6] = molecular target: T2, Tyrosine-protein kinase JAK3 (Homo sapiens) (UniProt P52333); details: at 0.1 µM
T2 sequence (whole entry): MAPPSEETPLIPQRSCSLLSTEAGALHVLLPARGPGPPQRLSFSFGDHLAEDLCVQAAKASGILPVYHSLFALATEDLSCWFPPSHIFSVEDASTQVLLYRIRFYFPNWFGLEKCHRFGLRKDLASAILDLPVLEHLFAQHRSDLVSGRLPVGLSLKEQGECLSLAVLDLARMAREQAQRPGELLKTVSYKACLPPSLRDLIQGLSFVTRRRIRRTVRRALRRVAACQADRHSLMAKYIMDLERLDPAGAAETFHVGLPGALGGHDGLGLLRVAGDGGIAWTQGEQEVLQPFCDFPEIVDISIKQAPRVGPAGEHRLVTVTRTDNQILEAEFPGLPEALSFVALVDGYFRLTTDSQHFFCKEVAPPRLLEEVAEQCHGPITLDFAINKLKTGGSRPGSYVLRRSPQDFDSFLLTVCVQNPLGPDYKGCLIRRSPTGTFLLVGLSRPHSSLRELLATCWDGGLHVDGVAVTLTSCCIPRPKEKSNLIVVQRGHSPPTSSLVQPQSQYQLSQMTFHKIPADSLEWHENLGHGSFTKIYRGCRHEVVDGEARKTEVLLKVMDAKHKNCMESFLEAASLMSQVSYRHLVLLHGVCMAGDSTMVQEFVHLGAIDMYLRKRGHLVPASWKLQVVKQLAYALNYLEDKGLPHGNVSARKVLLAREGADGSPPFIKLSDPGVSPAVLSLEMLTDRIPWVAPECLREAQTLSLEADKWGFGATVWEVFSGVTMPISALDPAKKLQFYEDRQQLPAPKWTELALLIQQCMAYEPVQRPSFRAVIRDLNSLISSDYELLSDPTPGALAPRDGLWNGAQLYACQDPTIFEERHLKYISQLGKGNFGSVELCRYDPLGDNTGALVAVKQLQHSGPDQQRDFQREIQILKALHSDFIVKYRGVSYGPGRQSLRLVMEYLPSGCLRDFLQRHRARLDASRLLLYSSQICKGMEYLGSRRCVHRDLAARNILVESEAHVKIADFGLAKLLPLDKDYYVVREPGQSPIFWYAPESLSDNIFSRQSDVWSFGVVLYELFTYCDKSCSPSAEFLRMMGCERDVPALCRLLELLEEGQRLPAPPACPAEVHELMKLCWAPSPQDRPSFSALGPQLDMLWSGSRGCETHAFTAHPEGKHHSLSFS

[7] = molecular target: T2, Tyrosine-protein kinase JAK3 (Homo sapiens); details: at 1 µM
[8] = molecular target: Vascular endothelial growth factor receptor 2 (Homo sapiens) (UniProt P35968); details: at 0.1 µM
Sequence of Vascular endothelial growth factor receptor 2 (Homo sapiens) (P35968 whole entry): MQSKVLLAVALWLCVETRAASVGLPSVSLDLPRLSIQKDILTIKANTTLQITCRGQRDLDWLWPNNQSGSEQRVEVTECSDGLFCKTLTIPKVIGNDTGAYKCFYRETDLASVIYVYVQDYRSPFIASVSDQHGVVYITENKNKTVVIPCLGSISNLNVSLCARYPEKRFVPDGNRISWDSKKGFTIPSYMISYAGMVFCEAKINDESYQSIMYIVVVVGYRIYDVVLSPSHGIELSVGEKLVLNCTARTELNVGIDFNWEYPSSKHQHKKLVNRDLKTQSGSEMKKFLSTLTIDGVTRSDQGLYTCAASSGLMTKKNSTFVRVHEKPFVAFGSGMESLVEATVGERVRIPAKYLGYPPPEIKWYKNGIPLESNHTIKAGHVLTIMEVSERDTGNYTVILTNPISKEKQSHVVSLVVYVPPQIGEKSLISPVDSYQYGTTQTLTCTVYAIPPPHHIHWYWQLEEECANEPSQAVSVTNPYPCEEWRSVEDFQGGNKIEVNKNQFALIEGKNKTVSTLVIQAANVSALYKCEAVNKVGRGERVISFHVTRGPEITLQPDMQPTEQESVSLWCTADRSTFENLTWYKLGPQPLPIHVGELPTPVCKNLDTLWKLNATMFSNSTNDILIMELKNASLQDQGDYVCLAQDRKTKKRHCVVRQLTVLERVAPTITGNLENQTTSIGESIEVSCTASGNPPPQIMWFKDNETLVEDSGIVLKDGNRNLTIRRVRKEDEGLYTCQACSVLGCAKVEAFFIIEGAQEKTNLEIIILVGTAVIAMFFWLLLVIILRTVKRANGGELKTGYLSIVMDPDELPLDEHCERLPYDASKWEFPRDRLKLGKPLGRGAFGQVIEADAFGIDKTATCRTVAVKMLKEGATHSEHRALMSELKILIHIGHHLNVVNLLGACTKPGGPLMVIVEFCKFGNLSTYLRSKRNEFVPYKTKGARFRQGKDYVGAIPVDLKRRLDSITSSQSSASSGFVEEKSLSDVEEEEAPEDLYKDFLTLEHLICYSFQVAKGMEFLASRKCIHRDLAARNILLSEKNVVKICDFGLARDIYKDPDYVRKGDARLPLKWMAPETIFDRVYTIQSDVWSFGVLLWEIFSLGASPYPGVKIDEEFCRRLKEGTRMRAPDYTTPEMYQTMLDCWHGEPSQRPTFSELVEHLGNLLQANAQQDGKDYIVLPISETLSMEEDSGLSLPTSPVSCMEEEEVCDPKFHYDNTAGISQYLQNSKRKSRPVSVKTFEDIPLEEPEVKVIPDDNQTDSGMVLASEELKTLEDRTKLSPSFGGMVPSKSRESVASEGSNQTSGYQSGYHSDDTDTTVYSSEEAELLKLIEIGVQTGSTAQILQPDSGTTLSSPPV

[9] = molecular target: Vascular endothelial growth factor receptor 2 (Homo sapiens) (UniProt P35968); details: at 1 µM
[10] = molecular target: Mast/stem cell growth factor receptor Kit (Homo sapiens) (UniProt P10721); details: at 0.1 µM;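 note: values are mean inhibition of KIT, from the GSK PKIS dataset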
Sequence of Mast/stem cell growth factor receptor Kit (Homo sapiens) (P10721 whole entry): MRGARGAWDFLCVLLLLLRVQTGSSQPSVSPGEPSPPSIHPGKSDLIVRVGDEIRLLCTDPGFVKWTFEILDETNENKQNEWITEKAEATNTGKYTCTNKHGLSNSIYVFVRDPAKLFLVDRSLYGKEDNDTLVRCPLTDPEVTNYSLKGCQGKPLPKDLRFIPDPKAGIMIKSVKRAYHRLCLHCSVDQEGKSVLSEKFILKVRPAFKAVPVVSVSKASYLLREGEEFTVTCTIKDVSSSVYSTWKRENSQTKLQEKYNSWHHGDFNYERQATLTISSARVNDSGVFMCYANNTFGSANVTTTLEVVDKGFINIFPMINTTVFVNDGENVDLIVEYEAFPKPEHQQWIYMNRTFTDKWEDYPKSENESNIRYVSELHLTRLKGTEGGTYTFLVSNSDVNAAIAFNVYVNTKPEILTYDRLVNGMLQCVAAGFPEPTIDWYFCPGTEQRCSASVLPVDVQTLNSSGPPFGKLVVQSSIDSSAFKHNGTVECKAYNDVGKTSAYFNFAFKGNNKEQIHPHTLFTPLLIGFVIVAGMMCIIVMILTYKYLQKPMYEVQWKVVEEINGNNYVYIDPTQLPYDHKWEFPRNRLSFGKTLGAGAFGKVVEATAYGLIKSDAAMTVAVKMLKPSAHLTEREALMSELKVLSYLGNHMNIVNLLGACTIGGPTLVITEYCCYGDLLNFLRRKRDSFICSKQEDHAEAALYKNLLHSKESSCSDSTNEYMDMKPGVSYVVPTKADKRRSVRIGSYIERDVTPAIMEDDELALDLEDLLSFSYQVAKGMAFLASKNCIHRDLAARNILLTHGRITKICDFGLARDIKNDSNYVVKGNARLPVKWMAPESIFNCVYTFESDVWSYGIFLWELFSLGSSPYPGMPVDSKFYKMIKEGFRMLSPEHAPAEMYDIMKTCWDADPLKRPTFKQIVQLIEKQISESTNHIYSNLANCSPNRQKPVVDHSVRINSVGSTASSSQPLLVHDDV

SMILES	inhibition [1] [%]	inhibition [2] [%]	inhibition [3] [%]	inhibition [4] [%]	inhibition [5] [%]	inhibition [6] [%]	inhibition [7] [%]	inhibition [8] [%]	inhibition [9] [%]	inhibition [10] [%]
O=C(Nc1n[nH]c2nc(-c3ccco3)c(Br)cc12)C1CC1	23.7	2.41	-1.14	1.5	1.59	-1.04	1.18	5.71	15.5	6.02
COc1cc(C=NNc2ncnc3c2cnn3-c2ccccc2)ccc1O	4.53	2.76	3.21	1.26	8.82	-0.33	4.39	12.4	49.6	15
CC1=C(C(=O)Nc2ccc3[nH]ncc3c2)C(c2ccc3ccccc3c2)CC(=O)N1 (configuration not stated)	14.2	4.05	29.5	2.05	25.8	0.88	30.9	5.3	12.5	2.51
CCCN1CCC(Oc2cc(Nc3nc(Nc4cccc(F)c4C(N)=O)c4cc[nH]c4n3)c(OC)cc2Cl)CC1	1.18	-1.95	-2.49	0.96	1.42	0.62	1.56	9.18	18.5	-0.76
COc1ccc(-c2ccncc2)cc1C(N)=O	2.32	0.28	3.27	2.44	3.4	-2	0.37	2.67	13	3.75
CC(C)=Cc1cccc2c1/C(=N/Nc1ccc(S(N)(=O)=O)cc1)C(=O)N2	4.66	2.53	17.6	2.18	34.2	5.65	54.4	8.9	48.5	14.1
CS(=O)(=O)CCNCc1nc(-c2ccc3ncnc(Nc4ccc(F)c(Cl)c4)c3c2)cs1	0.89	2.86	4.25	0.34	4.99	-0.02	3.43	9.85	18.5	3.87
COc1ccc(COc2ccc(Cc3cnc(N)nc3N)cc2OC)cc1	2.31	3.77	-0.05	1.99	4.19	2.12	3.61	6.02	9.65	1.04
COc1cc(C)c(NC(=O)CN(C)C)cc1Nc1nc(Nc2cccc(F)c2C(N)=O)c2cc[nH]c2n1	1.95	2.55	-4.44	0.46	0.22	0.71	-1.63	3.26	4.13	2.98
O=C1NC(=O)C(N2CCc3ccccc32)=C1c1ccc(Cl)cc1	2.44	1.13	0.25	1.54	2.81	-1.28	1.36	12.4	14.6	6.61
CN(C)c1cc2c(Nc3ccc4nc(Cc5ccccc5)[nH]c4c3)ncnc2cn1	1.51	5.67	8.16	2.34	1.44	-1.29	-1.24	7.5	10.4	4.97
CCn1c(-c2nonc2N)nc2c(N3CCCC3)nccc21	-0.14	–	-2.79	-0.66	-1.59	-0.2	2.23	1.32	6.67	-1.56
CC(=O)Nc1cccc(C#Cc2cncnc2Nc2ccc(OCc3cccc(F)c3)c(Cl)c2)n1	0.33	3.25	14.8	-1.97	-0.27	2.07	2.66	-2.26	2.74	-0.74
Cc1ccc(NC(=O)c2ccnc(N3CCCC3)c2)cc1-c1ccc(C(=O)NCC2CC2)cc1	-1.06	4.61	5.32	1.37	2.33	-2.85	2.32	9.55	10.2	5.54
CCn1c(-c2nonc2N)nc2ccncc21	0.76	1.34	6.51	0.33	0.91	-1.14	2.73	1.87	2.46	-0.66
Cn1cc(C=C2C(=O)Nc3cccnc32)c2ccccc21	15.7	1.61	-6.11	0.37	2.77	-0.5	4.53	14.7	54.8	11.3
NCc1ccc(-c2nc(-c3ccc(Cl)c(O)c3)c(-c3ccncc3)[nH]2)cc1	1.29	-0.11	2.34	0.65	0.75	1.4	1.41	69.2	74.8	0.79

SMILES	inhibition [1] [%]	inhibition [2] [%]	inhibition [3] [%]	inhibition [4] [%]	inhibition [5] [%]	inhibition [6] [%]	inhibition [7] [%]	inhibition [8] [%]	inhibition [9] [%]	inhibition [10] [%]
Nc1nc(-c2ccc3c(c2)C(=Cc2cc(Br)c(O)c(Br)c2)C(=O)N3)cs1	1.31	0.76	-0.48	-0.72	-1.87	1.19	2.02	1.8	11.3	-0.22
CCn1c(-c2nonc2N)nc2c(C#CC(C)(C)O)nc(OC[C@@H](N)c3ccccc3)cc21	0.95	-3.77	2.1	0.33	6.32	1.24	4.39	35.1	71.2	-1.3
Cc1cc(O)cc(C)c1/C=C/c1cncc(-c2nn[nH]n2)c1	-1.93	1.7	4.82	1.66	2.27	-4.63	-3.88	4.58	10.2	11.9
NS(=O)(=O)c1cccc(-c2ccc3c(NC(=O)C4CC4)n[nH]c3c2)c1	0.22	–	-4.88	-0.14	-1.18	-0.5	1.58	0.44	6.32	-1.56
CS(=O)(=O)CCNCc1ccc(-c2ccc3ncnc(Nc4ccc(OCc5ccccc5)c(Cl)c4)c3c2)o1	1.43	-0.15	1.78	-0.29	1.05	0.91	2.44	6.23	14.2	2.73
CCN1CCC(CC(=O)Nc2n[nH]c3nc(-c4cccs4)c(Br)cc23)CC1	0.48	-7.81	-3.93	-1.09	-2.38	0.48	2.19	1.49	15.5	-4.07
COC(=O)Nc1nc2cc(Oc3ccc(NC(=O)Nc4cccc(C(=O)O)c4)cc3)ccc2[nH]1	-2.68	2.43	2.01	-0.28	4.54	-3.56	0.66	–	–	2.05
NC(=O)c1cccc(Nc2nccc(Nc3cccc4[nH]ncc34)n2)c1	1.1	–	19.6	6.75	57	0.54	25.2	16.1	63.1	48.5
O=C1NC(=O)C(c2ccccc2Cl)=C1Nc1cccc(O)c1	2.08	3.43	0.51	2.97	4.56	0.39	21.8	4.45	6.91	0.48
COc1cccc(-n2ncc3c(N/N=C/c4cccc(F)c4)ncnc32)c1	-2.13	2.37	2.01	1.22	1.44	-4.29	0.79	10.1	34.1	3.25
CCc1cccc(NC(=O)Nc2ccc(Oc3ccc4nc(NC(=O)OC)[nH]c4c3)cc2)c1	1.87	1.39	1.27	1.07	4.62	-1.05	1.13	–	–	87.5
N#Cc1c(NC(=O)c2cccc3ccccc23)sc2c1CCCC2	1.28	3.98	3.68	1.62	1.85	-0.84	1.51	6.33	9.83	2.71
CCn1c(-c2nonc2N)nc2cncc(C(=O)N3CCNCC3)c21	2.09	4.28	4.72	4.03	2.86	-0.41	-0.7	3.99	9.13	7.95
Nc1ncnc2occ(-c3ccc(NC(=O)Nc4cc(C(F)(F)F)cc(C(F)(F)F)c4)cc3)c12	11.2	-0.74	–	0.74	1.44	0.06	0.78	46.7	68.2	29
O=C1NC(=O)C(c2ccc(Cl)cc2)=C1Nc1ccc(Cl)c(C(=O)O)c1	0.04	-3.25	-7.51	-0.25	-0.22	0.01	2.64	4.84	9.16	-0.92
COc1ccc2cc(-c3c(-c4ccncc4)nc(-c4ccc([S+](C)[O-])cc4)n3C)ccc2c1 (configuration not stated)	3.22	1.65	-2.81	0.86	2.23	-0.93	0.05	4.56	17.8	1.88
Cc1nnc(-c2ccc(C)c(-c3ccc(C(=O)Nc4cccc(C#N)c4)cc3)c2)o1	0.58	1.77	6.74	-0.14	-0.34	-1.17	1.29	3.3	7.82	5.68
